Compound activity deposited in PubChem by The Scripps Research Institute Molecular Screening Center.
hgDAF-12 ag – agonists of H. glycines DAF-12 nuclear receptor. HEK293 GAL4-hgDAF12 UAS-luciferase reporter, agonist luminescence; normalized to butyrate control. activation, % at 6.8 µM. 370,000 tested, 1.8% active;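 active means activation above a cutoff set at the mean of all screened compounds plus 3 SD, cut at about 10% in these data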
DAX1 inh-1 – NR0B1 (DAX1) inhibition | P51843 | HEK293 Gal4-DAX1 luciferase reporter, luminescence | inhibition, % at 6.75 µM | 340,000 tested, 0.99% active;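 active means inhibition above the mean over all tested compounds plus 3 SD, cut at about 4.2% in these data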;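 further: inhibition shows as a rise in luminescence from relieved DAX1 repression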
Target sequence (P51843 207-470 limits assumed): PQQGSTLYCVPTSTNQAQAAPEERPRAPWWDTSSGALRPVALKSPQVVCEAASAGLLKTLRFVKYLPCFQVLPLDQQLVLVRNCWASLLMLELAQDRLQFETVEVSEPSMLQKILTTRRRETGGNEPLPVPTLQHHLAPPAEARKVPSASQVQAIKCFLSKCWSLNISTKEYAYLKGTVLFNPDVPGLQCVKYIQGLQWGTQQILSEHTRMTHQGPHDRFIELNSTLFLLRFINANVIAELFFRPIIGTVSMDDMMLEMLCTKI
ssDAF-12 act – activates DAF-12 receptor from parasite S. stercoralis | activation, % at 6.8 µM | HEK293 ssDAF-12/GRIP1 lit1-tk-luc reporter, luminescence; % of 3 µM dafachronic acid response | AID 652126 | 370,000 tested, 1% active;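 active means activation above the mean over all tested compounds plus 3 SD, cut at about 0.9% in these data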
DAX1 inh-2 – DAX1 (NR0B1) inhibition, primary screen | inhibition, % at 6.8 µM | 370,000 tested, 1.1% active | AID 652010 | HEK293T StAR-luciferase reporter, SF-1/DAX-1 repression relief;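 active means inhibition above the mean over all tested compounds plus 3 SD, cut at about 3.6% in these data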;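 further: higher inhibition means more luminescence from relief of DAX-1 repression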
hcDAF-12 act – activators of H. contortus DAF-12 nuclear receptor | HEK293 hcDAF-12 lit1-tk-luc reporter, luminescence; 0% DMSO, 100% Δ7-dafachronic acid | activation, % at 6.8 µM | 370,000 tested, 1.4% active;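 active means activation above the mean of all tested compounds plus 3 SD, cut at about 5.5% in these data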
A number is an active result; n = inactive; x = no result shown. In the library only some 4.1% were active in any assay of this set; here they are far more common.

SMILES	hgDAF-12 ag	DAX1 inh-1	ssDAF-12 act	DAX1 inh-2	hcDAF-12 act
Cc1ccc(C2(c3noc(CN(C)Cc4cccnc4)n3)CCCC2)cc1	n	4.5	n	n	n
O=C(COC(=O)c1ccc(F)cc1F)Nc1ccc(S(=O)(=O)N2CCOCC2)cc1	n	n	n	n	n
COc1ccc2ccccc2c1C=NNC(=O)c1cc(-c2ccc(C)cc2)n[nH]1	n	x	n	n	n
Cc1[nH]n(-c2ccccc2)c(=O)c1/C=N/N(C)c1ccccc1	n	n	1.8	n	n
O=C(NC1CCCC1)C1C(c2ccc(C(F)(F)F)cc2)=Nc2ccccc2N1C(=O)c1ccccc1 (stereo unspecified)	n	x	n	3.6	5.7
C[N+]1(C)[C@H]2CC[C@H]1CC(OC(=O)C(O)c1ccccc1)C2 (stereo partly specified)	n	x	n	n	n
O=C(c1cccnc1)N(Cc1ccccc1)C(c1ccccc1)c1nc2ccccc2[nH]1 (stereo unspecified)	n	x	n	n	n
COC(=O)C1CN(C2CCCC2)CCS(=O)(=O)N1Cc1ccccc1 (stereo unspecified)	n	x	n	n	n
COCCCNC(=O)C[C@H]1C[C@@]2(C(=O)OC)C(=C[C@H](C3CCCC3)O[C@@H]2C)N(CCC2=CCCCC2)C1=O	n	x	n	n	n
O=C(Nc1ccc(NC(=O)c2cc3ccccc3o2)cc1)c1ccco1	n	n	n	n	n
O=C(CCCCl)N1CCc2[nH]c3ccccc3c2C1	n	n	n	n	5.6
COc1ccc(C=O)cc1-c1cc(C(C)=O)c2n(c1=O)CCC2	n	x	1.3	n	n
O=C(NNC(=O)c1cccs1)c1csc(N2CCOCC2)n1	n	n	1.2	n	n
Clc1ccc(OCc2nc(-c3ccncc3)no2)c(Cl)c1	12	n	n	n	6.1
O=C(CCC1CCCC1)NCCCNC(=O)CCC1CCCC1	n	n	n	n	5.9
O=C(NNc1nc2c(F)cccc2s1)c1ccccc1	n	10.2	n	n	n
COc1cccc(CC2(CO)CCCN(C(=O)c3cc[n+]([O-])cc3)C2)c1 (stereo unspecified)	n	5.1	n	n	n
CCCn1c(-c2ccc[nH]c2=O)nc2cc(C)c(C)cc21	n	4.4	1.1	n	n
CC(=O)N1CCCC(C)(C(=O)N(C)Cc2cccc3ccccc23)C1 (stereo unspecified)	n	x	n	n	n
CN1C/C(=C/c2ccccc2)N2C(=O)C[C@@H](c3ccccc3)N=C12	n	x	n	n	n
O=C(O)CCCCCNC(=O)CCn1nnc2ccccc2c1=O	n	5.9	n	n	n
Cc1ccc(Nc2nnc(-c3ccccc3N)o2)cc1C	11	6.5	n	n	n
CSc1ccc(C=Nn2c(-c3cc(C)[nH]n3)n[nH]c2=S)cc1	n	x	n	n	n
COc1cccc(NC(=O)c2nnn(CCc3ccccc3)c2N)c1	n	6.0	n	n	n
COc1ccc(-c2nnc(-c3cc4ccccc4oc3=O)o2)cc1	n	n	n	n	n
SMILES	hgDAF-12 ag	DAX1 inh-1	ssDAF-12 act	DAX1 inh-2	hcDAF-12 act
Cc1ccc(-c2nc3cc(C)c(Br)c(C)n3c2Cc2ccccc2)cc1	n	x	n	n	5.6
COc1ccc(S(=O)(=O)Nc2ccc3cn[nH]c3c2)cc1C	n	n	0.9	n	n
CCOc1ccc(-n2c(SCC(=O)Nc3ccc(S(=O)(=O)Nc4cc(C)nc(C)n4)cc3)nnc2-c2cccc(C)c2)cc1	n	x	n	n	n
COc1cccc(-c2nnc3sc(-c4ccc(Br)o4)nn23)c1	n	x	n	n	n
CCOC(=O)CNC(=O)CSc1nnc(NC(=O)c2ccc(C)cc2)s1	13	n	n	n	6.4
CCc1nnc(NC(=O)c2ccc(OC)cc2)s1	11	n	n	n	n
Cc1c(CCOC(=O)c2ccc([N+](=O)[O-])cc2)sc[n+]1CC(=O)c1ccccc1	n	n	n	n	n
COc1cccc(/C=C/C(=O)OCC(=O)N2CCCC2)c1OC	n	n	n	4.4	n
COn1c(-c2ccc(Cl)cc2)nc2ccc(Cl)cc21	n	n	n	n	n
Brc1ccc(/C=N/Nc2ccc3ccccc3n2)cc1	n	n	n	n	n
c1ccc(Cn2ccc3ccc(-c4ccc5ccn(Cc6cccc(Oc7ccccc7)c6)c5c4)cc32)cc1	n	x	n	n	n
COC(=O)C1CN(CCO)CCS(=O)(=O)N1Cc1cn(Cc2cccc(Cl)c2)nn1 (stereo unspecified)	n	x	n	n	n
CCSc1ncnc2c1oc1ccccc12	n	n	n	n	n
CC1=CC(C)=Nc2ccccc2N1	10.8	n	2.1	n	5.6
O=C1NC(c2cccc3ccccc23)Nc2ccccc21 (stereo unspecified)	n	n	n	n	n
COC(=O)CNC(=O)CNC1(C(=O)NCCc2c[nH]c3ccccc23)CCCCC1	n	x	n	x	n
CC(NC(=O)C12CC3CC(CC(O)(C3)C1)C2)c1ccccc1 (stereo unspecified)	n	5.7	n	n	n
COc1ccc(NC(=O)CCC(=O)c2ccc(F)cc2)cc1	n	n	n	n	n
CCN(Cc1cccs1)c1ncnc2ccc(-c3ccc4c(c3)OCO4)cc12	n	x	n	x	n
COc1ccc(-c2nnc(-c3ccccc3O)o2)cc1	12	n	n	n	n
O=C(Nc1ccc(N2CCCC2)cc1)C(c1ccccc1)c1ccccc1	n	n	n	n	n
COc1ccc(C2C(=O)NN=C2C)cc1 (stereo unspecified)	n	5.3	n	n	n
COc1ccccc1NC(=O)N1CCCC(C(=O)Nc2cccc(C)c2C)C1 (stereo unspecified)	n	7.5	n	n	n
O=C(NNc1nc2cc3c(cc2s1)OCCO3)c1ccccc1	n	n	n	n	n
Nc1[nH]c(C(=O)c2ccccc2)c(-c2cccc3ccccc23)c1C(=O)c1ccc(Br)cc1	n	x	n	n	n
SMILES	hgDAF-12 ag	DAX1 inh-1	ssDAF-12 act	DAX1 inh-2	hcDAF-12 act
CSc1nc2ccc(NC(=O)c3cccs3)cc2s1	11	n	n	n	n
CN(C)CCCNC(=O)CC1C[C@H](C(=O)N2CCCCC2)[C@@]2(CCc3ccccc3)c3[nH]c4ccccc4c3CCN2C1=O (stereo partly specified)	n	n	n	3.9	n
CN1CCC(=NOc2ccc([N+](=O)[O-])cc2)CC1	n	4.7	n	n	n
COc1ccc(/C(O)=C2/C(=O)C(=O)N(c3ccccn3)C2c2ccc(C(C)C)cc2)cc1 (stereo unspecified)	13	n	n	n	n
COc1cccc(C=Nc2ccccc2C#N)c1O	n	n	2.1	n	n
CCC(NC(=O)c1ccc2c(c1)c(C)c(C)n2Cc1ccc(-c2ccccc2C#N)cc1)c1ccccc1 (stereo unspecified)	n	x	n	n	n
CCn1c(SCC(=O)Nc2ccc(C)cc2)nc(O)cc1=O	n	4.5	n	n	n
